The supplement of paper PMC10849652
About 7,900 targets were measured; listed, in parts, are those with a hit and a random draw of the rest. About 0.6% of all pairs of compound and target were hits.

Compound: c1cn2cc(-c3ccc4cn[nH]c4c3)nc(Nc3ccc(N4CCOCC4)cc3)c2n1 [entospletinib]
Assay: log2 fold change, soluble protein after heating vs DMSO (PISA); higher = thermal stabilisation; K562 cells, 10 uM, 30 min; active = over 0.2 and 3.5 SD of the protein, either way, in both replicates (recomputed)
Outline: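 Values are thermal stability changes relative to control samples and are taken from duplicates. They are stated as log2 fold changes. Before quantification by TMTpro 16plex LC-MS/MS with equalised channel sums, K562 cells at 2×10^6 cells/mL were treated with 10 μM compound for 30 min, heated in aliquots for 3 min across 48°C-58°C, pooled, extracted in PBS with 0.5% NP-40 at 4°C, and centrifuged at 21,000xg for 90 min to give the soluble supernatant.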

Chain of UniProt Q92692 (Q92692 whole entry, looked up): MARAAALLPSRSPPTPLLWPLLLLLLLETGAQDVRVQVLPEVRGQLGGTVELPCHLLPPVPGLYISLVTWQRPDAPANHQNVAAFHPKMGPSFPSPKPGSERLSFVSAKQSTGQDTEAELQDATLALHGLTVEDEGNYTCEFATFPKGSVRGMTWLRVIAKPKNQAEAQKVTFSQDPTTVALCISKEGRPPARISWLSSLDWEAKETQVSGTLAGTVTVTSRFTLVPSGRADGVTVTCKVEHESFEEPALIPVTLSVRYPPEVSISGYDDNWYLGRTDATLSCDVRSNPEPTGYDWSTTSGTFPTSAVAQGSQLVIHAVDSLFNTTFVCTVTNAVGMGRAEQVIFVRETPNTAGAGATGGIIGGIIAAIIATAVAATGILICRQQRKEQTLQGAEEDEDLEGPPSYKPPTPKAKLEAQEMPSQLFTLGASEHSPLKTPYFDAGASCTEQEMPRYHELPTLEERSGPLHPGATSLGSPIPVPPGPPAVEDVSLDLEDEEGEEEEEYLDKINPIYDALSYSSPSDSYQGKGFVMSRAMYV
Chain of UniProt O00567 (O00567 whole entry, looked up): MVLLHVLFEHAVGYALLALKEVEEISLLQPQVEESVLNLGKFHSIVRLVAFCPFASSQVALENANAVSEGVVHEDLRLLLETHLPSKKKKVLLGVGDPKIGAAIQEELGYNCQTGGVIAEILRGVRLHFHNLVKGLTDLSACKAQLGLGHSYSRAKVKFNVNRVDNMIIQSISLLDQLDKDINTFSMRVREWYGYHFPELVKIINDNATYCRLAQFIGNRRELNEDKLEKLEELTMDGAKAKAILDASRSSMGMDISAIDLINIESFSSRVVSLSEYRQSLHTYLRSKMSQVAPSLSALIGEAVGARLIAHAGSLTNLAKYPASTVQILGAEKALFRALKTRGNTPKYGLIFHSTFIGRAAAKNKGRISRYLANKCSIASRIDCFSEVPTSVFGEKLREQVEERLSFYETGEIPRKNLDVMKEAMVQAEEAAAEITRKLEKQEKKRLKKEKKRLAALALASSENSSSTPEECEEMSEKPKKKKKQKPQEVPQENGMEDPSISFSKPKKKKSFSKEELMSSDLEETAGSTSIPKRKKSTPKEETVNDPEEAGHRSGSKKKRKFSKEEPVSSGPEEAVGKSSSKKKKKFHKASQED
Chain of UniProt P30419 (P30419 whole entry, looked up): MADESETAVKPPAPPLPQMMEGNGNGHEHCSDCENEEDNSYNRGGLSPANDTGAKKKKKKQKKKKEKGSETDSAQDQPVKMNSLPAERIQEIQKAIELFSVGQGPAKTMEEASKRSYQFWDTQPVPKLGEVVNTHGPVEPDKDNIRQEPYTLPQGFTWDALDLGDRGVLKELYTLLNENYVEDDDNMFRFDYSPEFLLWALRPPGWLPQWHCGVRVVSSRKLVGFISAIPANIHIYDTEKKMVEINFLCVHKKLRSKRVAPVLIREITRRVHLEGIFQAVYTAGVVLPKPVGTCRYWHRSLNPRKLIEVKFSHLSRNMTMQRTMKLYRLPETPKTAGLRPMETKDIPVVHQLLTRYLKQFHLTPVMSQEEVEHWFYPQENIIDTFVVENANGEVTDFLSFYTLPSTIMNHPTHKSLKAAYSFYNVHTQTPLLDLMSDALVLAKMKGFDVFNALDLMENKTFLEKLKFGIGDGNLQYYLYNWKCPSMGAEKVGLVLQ
Chain of UniProt O43181 (O43181 whole entry, looked up): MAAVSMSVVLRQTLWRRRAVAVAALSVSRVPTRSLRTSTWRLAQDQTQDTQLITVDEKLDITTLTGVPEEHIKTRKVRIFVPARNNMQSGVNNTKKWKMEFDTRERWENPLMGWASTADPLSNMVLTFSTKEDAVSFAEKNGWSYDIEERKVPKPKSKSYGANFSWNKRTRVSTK
Chain of UniProt P46087 (P46087 whole entry, looked up): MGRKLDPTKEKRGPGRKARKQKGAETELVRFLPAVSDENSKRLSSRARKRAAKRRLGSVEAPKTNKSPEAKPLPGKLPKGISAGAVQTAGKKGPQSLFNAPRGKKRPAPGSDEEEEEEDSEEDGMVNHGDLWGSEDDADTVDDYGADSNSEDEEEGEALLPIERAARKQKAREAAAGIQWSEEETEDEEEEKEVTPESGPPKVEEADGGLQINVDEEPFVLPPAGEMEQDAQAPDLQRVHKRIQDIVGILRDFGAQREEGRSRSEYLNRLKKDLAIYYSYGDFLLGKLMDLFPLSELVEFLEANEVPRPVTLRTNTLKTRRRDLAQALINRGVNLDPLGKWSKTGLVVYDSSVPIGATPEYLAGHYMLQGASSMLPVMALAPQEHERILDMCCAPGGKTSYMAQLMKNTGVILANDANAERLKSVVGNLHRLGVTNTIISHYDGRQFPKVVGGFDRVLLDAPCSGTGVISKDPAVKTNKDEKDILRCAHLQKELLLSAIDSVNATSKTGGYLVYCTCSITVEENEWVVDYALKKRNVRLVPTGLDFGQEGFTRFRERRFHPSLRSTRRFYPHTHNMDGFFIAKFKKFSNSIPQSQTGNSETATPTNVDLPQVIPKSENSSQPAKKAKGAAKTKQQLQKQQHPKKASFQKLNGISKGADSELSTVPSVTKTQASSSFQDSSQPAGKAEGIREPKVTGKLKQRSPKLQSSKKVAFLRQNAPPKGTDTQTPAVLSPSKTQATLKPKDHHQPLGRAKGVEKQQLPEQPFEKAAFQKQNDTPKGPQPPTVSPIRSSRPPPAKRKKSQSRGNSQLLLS
Chain of UniProt P49321 (P49321 whole entry, looked up): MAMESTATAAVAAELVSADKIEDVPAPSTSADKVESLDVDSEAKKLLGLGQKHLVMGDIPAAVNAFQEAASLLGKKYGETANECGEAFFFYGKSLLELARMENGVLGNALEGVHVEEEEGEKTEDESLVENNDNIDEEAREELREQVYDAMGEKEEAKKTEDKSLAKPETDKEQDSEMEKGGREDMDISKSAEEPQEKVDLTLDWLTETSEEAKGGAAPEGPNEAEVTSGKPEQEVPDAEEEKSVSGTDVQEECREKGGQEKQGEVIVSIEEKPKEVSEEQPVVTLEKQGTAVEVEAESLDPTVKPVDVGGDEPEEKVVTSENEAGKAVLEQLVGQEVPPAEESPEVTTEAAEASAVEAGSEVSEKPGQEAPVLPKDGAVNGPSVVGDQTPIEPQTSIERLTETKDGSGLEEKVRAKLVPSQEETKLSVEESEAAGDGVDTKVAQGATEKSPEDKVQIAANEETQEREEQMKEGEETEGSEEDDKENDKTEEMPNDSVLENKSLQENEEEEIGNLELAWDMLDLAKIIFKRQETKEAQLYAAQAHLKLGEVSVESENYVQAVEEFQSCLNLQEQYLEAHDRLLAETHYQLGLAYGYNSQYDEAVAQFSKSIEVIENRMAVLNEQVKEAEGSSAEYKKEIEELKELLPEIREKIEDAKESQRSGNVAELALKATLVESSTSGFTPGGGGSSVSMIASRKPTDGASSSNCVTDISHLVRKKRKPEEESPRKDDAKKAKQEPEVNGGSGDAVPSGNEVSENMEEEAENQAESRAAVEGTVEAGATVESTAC
Chain of UniProt Q15738 (Q15738 whole entry, looked up): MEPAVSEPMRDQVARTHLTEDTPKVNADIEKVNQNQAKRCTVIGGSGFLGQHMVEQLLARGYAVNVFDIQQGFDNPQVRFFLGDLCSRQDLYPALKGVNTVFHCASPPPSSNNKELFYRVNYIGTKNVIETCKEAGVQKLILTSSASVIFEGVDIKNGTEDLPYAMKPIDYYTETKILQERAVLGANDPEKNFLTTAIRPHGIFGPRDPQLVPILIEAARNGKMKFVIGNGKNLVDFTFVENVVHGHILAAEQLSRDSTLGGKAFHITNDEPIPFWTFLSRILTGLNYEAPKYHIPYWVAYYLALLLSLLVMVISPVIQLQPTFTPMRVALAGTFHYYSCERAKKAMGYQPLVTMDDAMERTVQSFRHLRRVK
Chain of UniProt P49757 (P49757 whole entry, looked up): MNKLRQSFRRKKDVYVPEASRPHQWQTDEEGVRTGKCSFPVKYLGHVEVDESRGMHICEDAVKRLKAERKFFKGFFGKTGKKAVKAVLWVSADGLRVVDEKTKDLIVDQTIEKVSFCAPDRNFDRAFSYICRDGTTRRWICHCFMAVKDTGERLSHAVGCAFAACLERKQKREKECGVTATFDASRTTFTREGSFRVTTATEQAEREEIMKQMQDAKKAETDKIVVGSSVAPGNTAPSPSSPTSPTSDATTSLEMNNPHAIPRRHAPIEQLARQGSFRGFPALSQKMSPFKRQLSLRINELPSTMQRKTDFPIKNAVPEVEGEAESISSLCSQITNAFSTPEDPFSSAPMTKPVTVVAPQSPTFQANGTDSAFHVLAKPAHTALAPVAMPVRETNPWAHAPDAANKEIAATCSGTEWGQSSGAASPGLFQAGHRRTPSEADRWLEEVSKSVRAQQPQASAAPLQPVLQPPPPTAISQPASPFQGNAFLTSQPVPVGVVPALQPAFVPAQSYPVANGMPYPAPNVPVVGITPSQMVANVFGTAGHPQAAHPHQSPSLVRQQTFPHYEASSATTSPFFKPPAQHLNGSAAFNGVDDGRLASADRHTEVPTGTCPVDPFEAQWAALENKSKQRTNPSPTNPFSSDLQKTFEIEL
Chain of UniProt Q9UH92 (Q9UH92 whole entry, looked up): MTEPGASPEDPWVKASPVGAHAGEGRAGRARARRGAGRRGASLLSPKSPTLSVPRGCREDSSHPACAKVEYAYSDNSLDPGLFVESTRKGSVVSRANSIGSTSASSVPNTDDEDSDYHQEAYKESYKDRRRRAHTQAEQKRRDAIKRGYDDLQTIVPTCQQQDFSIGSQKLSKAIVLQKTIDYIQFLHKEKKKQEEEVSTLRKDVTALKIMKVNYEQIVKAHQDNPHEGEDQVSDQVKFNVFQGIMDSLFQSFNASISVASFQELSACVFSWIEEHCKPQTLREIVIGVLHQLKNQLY
Chain of UniProt P49914 (P49914 whole entry, looked up): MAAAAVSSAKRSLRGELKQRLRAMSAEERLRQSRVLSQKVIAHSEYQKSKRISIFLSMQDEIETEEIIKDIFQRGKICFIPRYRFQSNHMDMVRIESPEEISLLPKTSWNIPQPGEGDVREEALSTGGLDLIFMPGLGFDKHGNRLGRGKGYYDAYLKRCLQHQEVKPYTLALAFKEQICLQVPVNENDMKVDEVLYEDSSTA

log2 fold change, inactive:
NUMB (UniProt P49757) -0.008, MRPS5 (UniProt P82675) 0.044, NOSIP (UniProt Q9Y314) -0.146, NMT1 (UniProt P30419) 0.04, MRPS6 (UniProt P82932) 0.046, MITF (UniProt O75030) -0.085, NASP (UniProt P49321) -0.007, NOP56 (UniProt O00567) -0.012, NME2P1 (UniProt O60361) -0.571, PAAF1 (UniProt Q9BRP4) -0.023, MYH10 isoform 3 (UniProt P35580) -0.073, MRPL34 (UniProt Q9BQ48) 0.047, MTHFS (UniProt P49914) 0.127, NOP2 isoform 4 (UniProt P46087) 0.147, NDUFA9 (UniProt Q16795) -0.011, NDUFS4 (UniProt O43181) 0.069, MLX (UniProt Q9UH92) -0.17, MRPS10 (UniProt P82664) 0.054, MRPS24 (UniProt Q96EL2) 0.086, MRPS16 (UniProt Q9Y3D3) 0.051, NME7 (UniProt Q9Y5B8) -0.022, NSDHL (UniProt Q15738) -0.05, PACS1 (UniProt Q6VY07) 0.046, NACC1 (UniProt Q96RE7) -0.019, MRPS9 (UniProt P82933) 0.087, NGLY1 (UniProt Q96IV0) 0.081, NFE2 (UniProt Q16621) -0.055, MON1A (UniProt Q86VX9) 0.041, NCAPH (UniProt Q15003) 0.012, NECTIN2 (UniProt Q92692) -0.016, MYSM1 (UniProt Q5VVJ2) 0.141, MTHFD1 (UniProt P11586) 0.055, NRDC isoform 2 (UniProt O43847) -0.005, NME1 isoform 2 (UniProt P15531) 0.031
